# PubChem BioAssay (NCI)
# The panel holds about 83,000 compounds, 20% with a hit somewhere; the sample as a whole holds those more often.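 Activity criterion: percent growth below 10, measured after cells in 96-well plates were exposed to a single compound concentration for 48 hours.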 Values without a mark were called inactive. Activity calls are given as the source filed them.
# What was measured:
# Experiment in all cases: NCI-60 one-dose screen, 48 h (100 = growth as untreated, 0 = no growth, -100 = all killed)
# Conditions in all cases: 10 µM unless noted
# EKVX NSCLC = system: EKVX NSCLC
# SN12C renal = system: SN12C renal
# UO-31 renal = system: UO-31 renal
# ACHN renal = system: ACHN renal
# CAKI-1 renal = system: CAKI-1 renal
# CCRF-CEM leukemia = system: CCRF-CEM leukemia
# MOLT-4 leukemia = system: MOLT-4 leukemia
# SR leukemia = system: SR leukemia
# OVCAR-8 ovarian = system: OVCAR-8 ovarian
# OVCAR-5 ovarian = system: OVCAR-5 ovarian
# OVCAR-4 ovarian = system: OVCAR-4 ovarian
# SK-OV-3 ovarian = system: SK-OV-3 ovarian
# IGROV1 ovarian = system: IGROV1 ovarian
# OVCAR-3 ovarian = system: OVCAR-3 ovarian
# HS 578T breast = system: HS 578T breast
# NCI/ADR-RES ovarian = system: NCI/ADR-RES ovarian
# TK-10 renal = system: TK-10 renal
# RPMI-8226 leukemia = system: RPMI-8226 leukemia
# A498 renal = system: A498 renal
Structure (SMILES),growth (EKVX NSCLC),growth (SN12C renal),growth (UO-31 renal),growth (ACHN renal),growth (CAKI-1 renal),growth (CCRF-CEM leukemia),growth (MOLT-4 leukemia),growth (SR leukemia),growth (OVCAR-8 ovarian),growth (OVCAR-5 ovarian),growth (OVCAR-4 ovarian),growth (SK-OV-3 ovarian),growth (IGROV1 ovarian),growth (OVCAR-3 ovarian),growth (HS 578T breast),growth (NCI/ADR-RES ovarian),growth (TK-10 renal),growth (RPMI-8226 leukemia),growth (A498 renal)
COC(=O)/C=C1\S/C(=N\NC(=O)c2cc3ccc2/C=C\c2ccc(cc2)/C=C\3)N(c2ccccc2)C1=O,59%,22.5%,58.5%,49.3%,69.3%,13%,3.03% (active),-15.6% (active),40.7%,48.2%,29.4%,135%,5.97% (active),-6.25% (active),77.9%,31.4%,–,–,–
O=C1Nc2cc(-c3ccc(NC(=O)c4ccccc4)cc3)ccc2/C1=C/c1ccc[nH]1,51.1%,101%,71.6%,95.8%,100%,92.4%,92.8%,29.7%,101%,110%,70%,110%,95.3%,93.9%,115%,90.1%,113%,101%,–
CC1=CCC(OC(=O)C(C)(O)CCC(O)(C(=O)OC2(C)C=CC(O)(C(C)C)CC2)C(C)C)(C(C)C)CC1 (stereo not drawn),99%,98.9%,88.6%,111%,95%,102%,109%,103%,105%,108%,109%,105%,101%,108%,105%,108%,95.6%,107%,–
COC(=O)N[C@H]1CCc2c(Cl)c(OC)c(OC)c(OC)c2-c2ccc(SC)c(=O)cc21,47.8%,21.1%,22.7%,30.9%,15.1%,1.53% (active),3.99% (active),2.15% (active),15.4%,38.5%,39.5%,40.3%,9.16% (active),-46.2% (active),9.58% (active),7.43% (active),45.9%,-5.28% (active),–
N#C/C(=C\c1c(-c2ccccc2)[nH]c2ccccc12)C(=O)c1ccc(Cl)cc1,48.8%,66.7%,47.3%,48.9%,59.6%,2.19% (active),45.9%,48.6%,46.6%,62.5%,-11.2% (active),53.3%,59%,-33.2% (active),4.84% (active),-2.46% (active),68.3%,-9.73% (active),-3.53% (active)
COc1cc2c(c(O)c1Cl)C(=O)c1c(O)cc(C[C@H](C)O)cc1[C@H]2[C@H]1c2cc(C[C@H](C)O)cc(O)c2C(=O)c2c1cc(OC)c(Cl)c2O,13.5%,8.13% (active),2.84% (active),-5.77% (active),8.67% (active),18.6%,14.9%,12.3%,12.8%,8.75% (active),12.7%,8.1% (active),10.4%,-20.4% (active),11%,71.3%,31.8%,14.1%,–
N#Cc1c(-c2ccccc2)nc2c(c(-c3ccccc3)nn2-c2ccccc2)c1-c1ccc(O)cc1,45.2%,61.9%,27.9%,42.3%,53.4%,22.1%,–,–,56%,81.2%,72.2%,71.1%,72%,54.2%,15.9%,–,21.7%,12.9%,-1.01% (active)
CCCCCC(=O)Oc1ccc(/C(=C(/C)Cc2ccc(OC)cc2)c2ccc(OCCCN(C)C)cc2)cc1,88.7%,79.5%,58.6%,91.9%,78.3%,68.1%,–,10.9%,96.2%,96.4%,71.4%,81.5%,63.9%,86.5%,59.9%,88.2%,100%,82.7%,–
Cc1nn(-c2ccccc2)c(Oc2c(Cl)cccc2Cl)c1/C=N/N=c1\sc2ccccc2n1C,77.9%,59.1%,57.5%,43.7%,36.4%,40.7%,18.6%,16.6%,45.8%,58.5%,81.8%,70.6%,53.6%,49.9%,73.2%,–,85.7%,36.6%,–
Cc1nc2sccn2c1-c1nc2sccn2c1/C=C1/C(=O)Nc2ccccc21,56.6%,65.6%,39.6%,41.5%,2.29% (active),35%,–,–,52.1%,41.8%,63.6%,31.2%,–,-30.9% (active),31.8%,47.9%,70.9%,20.1%,5.72% (active)
O=C(Nc1ccccc1)Nc1ccc2cc3ccc(NC(=O)Nc4ccccc4)cc3nc2c1,86.6%,-26.5% (active),89.9%,92%,80.3%,0.957% (active),-27.6% (active),-18.6% (active),-23.7% (active),92.4%,-31.9% (active),112%,51%,-11.6% (active),-26.7% (active),102%,–,104%,–
Cc1cc2nc3c4ccc(Br)cc4n(CCN(C)C)c3nc2cc1C,22.7%,16.7%,-30.3% (active),-7.69% (active),0.198% (active),12.7%,3.31% (active),-2.61% (active),21.6%,25.1%,12.3%,33.8%,4.76% (active),21.1%,53.9%,17%,22.2%,-30.4% (active),–
